The list is not random: actives were taken first. Their share in the collection is about 2%.
ASM inhibitor – human S-ASM enzyme inhibition | P17405 | placental ASM, HMU-PC fluorogenic substrate, 60 min | Potency, µM (series often up to 57.5 µM), for inactives: at the top dose activity change, negative = inhibition, most hits filed as inhibitors | hit rate 0.006% among 340,000 | AID 504937
Target sequence (P17405 47-631 limits assumed): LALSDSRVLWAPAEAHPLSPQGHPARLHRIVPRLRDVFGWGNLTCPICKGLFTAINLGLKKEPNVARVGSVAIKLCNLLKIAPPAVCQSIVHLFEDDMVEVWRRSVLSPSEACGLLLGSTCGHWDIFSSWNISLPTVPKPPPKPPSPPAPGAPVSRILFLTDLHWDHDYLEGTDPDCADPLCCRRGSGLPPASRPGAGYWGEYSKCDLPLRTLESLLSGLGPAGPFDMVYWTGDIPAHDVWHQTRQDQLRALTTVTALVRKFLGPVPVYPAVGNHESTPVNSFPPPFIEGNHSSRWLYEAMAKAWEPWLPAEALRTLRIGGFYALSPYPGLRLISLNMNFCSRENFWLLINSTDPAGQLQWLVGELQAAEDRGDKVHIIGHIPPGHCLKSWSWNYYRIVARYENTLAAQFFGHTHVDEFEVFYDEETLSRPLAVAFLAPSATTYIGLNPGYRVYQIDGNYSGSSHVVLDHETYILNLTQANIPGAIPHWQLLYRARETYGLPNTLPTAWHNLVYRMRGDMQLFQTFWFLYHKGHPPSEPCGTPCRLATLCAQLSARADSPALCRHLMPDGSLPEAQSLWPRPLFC
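Human placenta-derived ASM preincubated with compound 10 min at room temperature, then reacted with 9 uM (final) fluorogenic HMU-PC substrate for 60 min at 37 C. Stop solution raises pH to 10; fluorescence read at Ex 386/Em 447 nm.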
Rango dissoc inh – inhibition of RanGTP-driven Rango-importin beta dissociation; Potency, µM (top dose mostly 46.1 µM), for inactives: at the top dose activity change, negative = inhibition; hit rate 0.071% among 340,000; Biochemical FRET Rango-importin beta, RanGTP-induced dissociation; O95149+P62826; calls by dose curve; note: % of control where 0% means no effect; nearly all actives have a fitted effect of over 45% in size
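Two FRET readings bracket the reaction: one 5 min after compound meets Rango–importin beta, another 45 min after RanGTP-RCC1 (0.6 uM Ran, 0.2 uM RCC1, 2 mM GTP) is added. Only the second defines inhibition.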
Rango complex inh – Rango-importin beta binding inhibition. Q14974. Rango CFP/YFP FRET sensor + importin beta, 45 min. Potency, µM (highest dose often 92.2 µM), for inactives: at the highest dose inhibition of complex formation. hit rate 0.031% among 340,000. AID 540263; calls by dose curve;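 note: 0% = DMSO wells and 100% = buffer wells lacking importin beta; nearly all actives have a fitted effect of over 15% in size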
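FRET biosensor (snurportin 1 IBB flanked by EYFP and cerulean), 50 nM, with compound 5 min, then 0.125 microM importin beta in PBS, 1 mM DTT, 0.02% Tween-20, 0.1% BSA. CFP/YFP ratio read after 45 min at room temperature; pre-read flags interference.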
aSyn rescue – alpha-synuclein toxicity inhibition in yeast | Yeast expressing alpha-synuclein, growth rescue, BacTiter-Glo, 24 h | Potency, µM (doses to about 46.1 µM), for inactives: at the top dose growth rescue (activation), actives largely listed as activators | hit rate 0.14% among 370,000; note: % of control where 0% means no effect; nearly all actives have a fitted effect of over 65% in size
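Galactose-induced alpha-syn yeast (OD600=0.02, raffinose-pregrown) + pinned cpd, 24 hr, 30 deg C; growth by BacTiter-Glo luminescence. Growth restoration scores as activation.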
Abeta rescue – compounds reversing amyloid beta toxicity in yeast | AID 1347071 | yeast expressing A-beta42, growth rescue, OD600, 48 h; response scale: 0% DMSO, 100% iron-clioquinol control | hit rate 0.063% among 410,000 | Potency, µM (top dose mostly 46.1 µM), usual class: activators; note: nearly all actives have a fitted effect of over 55% in size
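Yeast growth medium received pinned compounds, then yeast cells expressing toxic A-beta were added; plates incubated at 30 C for 48 hr. Growth read as absorbance at 600 nm, normalized to DMSO and equimolar FeCl3 plus clioquinol controls.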
TDP43 rescue – TDP-43 toxicity inhibition in yeast; TDP-43 expressing yeast growth rescue, BacTiter-Glo, 24 h; Potency, µM (series often up to 46.1 µM), for inactives: at the top dose growth rescue (activation), usual class: activators; hit rate 1.8% among 410,000; note: % of control where 0% means no effect; nearly all actives have a fitted effect of over 50% in size
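Growth rescue of TDP-43-toxic yeast measured as ATP luminescence (BacTiter-Glo). Cells grown to mid-log in raffinose, induced in galactose at OD600=0.02, exposed to compound 24 hr at 30 deg C.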
Starred values were filed as active, the others as inactive; i = inactive; ? = inconclusive; . = no result given; [ ] = remark or other dose. Unless noted, calls come from the whole dose curve; as a rule, active = well fitted curve in the direction sought with a large enough effect; inconclusive = small, poorly fitted or top-dose-only effect, or another doubt; inactive = no such curve, though single readings can be large; an effect the other way counts as inactive or inconclusive. Potency is the fitted concentration of half-maximal effect.

SMILES	ASM inhibitor	Rango dissoc inh	Rango complex inh	aSyn rescue	Abeta rescue	TDP43 rescue
Cc1ccc(N2CCN(C(=O)CCS(=O)(=O)c3cc4c(cc3Cl)NC(=O)CO4)CC2)c(C)c1	.	.	.	.	i	9%
O=C(Cn1c(=O)oc2cc(S(=O)(=O)NCc3ccccc3)ccc21)N(CCO)Cc1ccccc1	.	.	.	.	i	11%
N/C(=N\OC(=O)c1ccccc1)c1ccccn1	1%	-9%	-2%	-34%	i	-20%[0.397 µM]
COc1ccccc1NC(=O)C1CCN(C(=O)c2sc3nc[nH]c(=O)c3c2C)CC1	.	.	.	.	i	1%
Cc1c(C(=O)OC2CCCC2C)[nH]c2c1C(=O)CCC2 (stereo not given)	-5%	3%	-1%	-13%	i	20µM*
Oc1ccc(Cc2ccc(Cl)cc2)c(O)c1	8%	-3%	-2%	-20%	i	?
Cc1ccc(C(=O)c2ccc(O)cc2)cc1C	-3%	14%	3%	0%	i	18µM*
COc1ccccc1-c1cccc([C@@H]2C[C@H]3[C@H](CON3C)CN2C(=O)CCc2ccccc2)c1	-1%	14%	-2%	15%	i	28µM*
COc1ccc(-c2nc(CN3CCC(C(=O)NCCCOC(C)C)CC3)c(C)o2)cc1OC	.	.	.	.	i	14%
O=C(c1cccc(COc2cccc3ccccc23)c1)N1CCCC1	-6%	20%	4%	17%	i	22µM*
Cc1ccc(CSC2=Nc3ccccc3C3=NC(CCC(=O)NCCc4ccccc4)C(=O)N23)cc1 (stereo not given)	.	.	.	.	i	32µM*
Cc1cc(Br)ccc1NC(=S)NCCc1ccccc1	-4%	0%	-2%	8%	11µM*	?
CCOC(=O)COn1c(=O)c(-c2ccco2)[n+]([O-])c2ccccc21	18%	18µM*	?	4%	i	-12%
COc1ccccc1NC(=O)CN1CCCN(S(=O)(=O)c2ccc(Br)cc2)CC1	.	.	.	.	i	7%
O=C(Nc1ccc(F)c(Cl)c1)C1CCCN(c2cnccn2)C1 (stereo not given)	13%	-1%	-5%	?	i	?
Cc1ccc(S(=O)(=O)c2cn(Cc3ccccc3)c3cc(N4CCCC4)c(F)cc3c2=O)cc1	.	.	.	.	i	17%
O=C(Cc1cccs1)NNC(=S)NC(=O)c1ccccc1	3%	11%	-1%	?	?	22µM*
CCn1cc(Br)c(C(=O)Nc2ccc(Cl)cc2Cl)n1	-7%	-8%	3%	2%	i	4.5µM*
Nc1c(-c2nc(-c3cccs3)no2)nnn1-c1cccc(F)c1	.	.	.	.	i	2%
S=C(Nc1ccccc1Oc1ccccc1)Nc1cccc(Cl)c1Cl	0%	6%	-1%	-6%	i	22µM*
C=C1CC2(OC1=O)c1ccccc1CCc1ccccc12	-1%	0%	2%	7%	i	1.8µM*
CSc1c(-c2ccccn2)c(N)nn1C(=O)C1CC1	0%	11%	1%	13%	i	11µM*
CN(CC(=O)Nc1ccccc1Cl)C(=O)c1cc2c(s1)CCCCC2	.	-12%	0%	-3%	i	-3%
CC1(C(=O)NS(=O)(=O)c2ccc3ccccc3c2)CCN1C(=O)Cc1ccc(Cl)cc1Cl (stereo not given)	.	.	.	-15%	i	-1%
O=C(C[N+]1(CCO)CCOCC1)c1ccc(F)c2ccccc12	.	.	.	2%	.	.
Cc1c(C(=O)Nc2ccc(F)cc2F)nnn1-c1ccccc1Br	.	.	.	.	i	32µM*
Nc1c(Br)cc(/C=C2\C=Cc3ccccc32)cc1Br	.	.	.	-15%	.	.

Screens deposited in PubChem by National Center for Advancing Translational Sciences (NCATS).
